CF NFkB block – blocks PAF-induced NF-kB reporter in cystic fibrosis cells | inhibition, % at 5 µM | AID 588850 | KKLEB NF-kB-GFP reporter, GFP fluorescence overnight | hit rate 0.86% among 360,000;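 active = at least 50% inhibition at 5 µM, scaled per plate between neutral and stimulator controls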;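 also: PAF is a Pseudomonas aeruginosa culture filtrate used as stimulus; plate controls were PAF-stimulated DMSO wells for no effect and unstimulated DMSO wells for full effect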
Peg3 promoter – Peg3 promoter activity inhibition. HeLa PEG-Prom luciferase reporter, luminescence, overnight. inhibition, % at 20 µM. hit rate 1.7% among 360,000. AID 588405;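 active = inhibition of at least 50% at 20 µM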
TROY signal inh – inhibitors of TROY-dependent NF-kB signaling. Q293 LMP1-TROYcd NF-kB luciferase reporter, 4 h. inhibition, % at 10 µM. hit rate 0.98% among 360,000. AID 1347056;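 active = compounds whose plate-normalised and pattern-corrected inhibition of the luciferase reporter signal at the single screening dose is 50% or more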
TWEAK-Fn14 inh – inhibitors of TWEAK-Fn14 interaction signaling; hit rate 2% among 360,000; inhibition, % at 10 µM; TWEAK-stimulated Fn14 reporter cells, luciferase luminescence, 8 h; AID 1159606; in the data active = inhibition above about 50%
KKLEB tox – CF airway cell cytotoxicity counter-screen | KKLEB CF airway cells viability, ATPlite luminescence, overnight; stronger effect = lower value; cells stimulated with P. aeruginosa culture filtrate | activity change (cytotoxicity), % at 5 µM | hit rate 0.36% among 360,000;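 active = corrected activity change at or below -50% at 5 µM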
HIF-2a inh – blocks HIF-2a reporter activity; hit rate 0.72% among 360,000; 786-0 RCC cells HIF-2a reporter, luciferase luminescence, overnight; inhibition, % at 18.8 µM; AID 624352;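 active = inhibition of the luminescence signal of 40% or more relative to plate controls, in a single-dose primary screen at 18.75 µM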
CF NFkB inh conf – CF NF-kB inhibition confirmation, single concentration. KKLEB CF airway cells, PAF-induced NF-kB-GFP fluorescence, overnight. AID 602472. shares compounds with CF NFkB block. hit rate 64% among 1,300. inhibition, % at 5 µM; in the data active = inhibition above about 40%;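 also: stimulus PAF is a Pseudomonas aeruginosa filtrate and not platelet activating factor; plate controls were DMSO wells with stimulus for no effect and unstimulated DMSO wells for full effect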
* hit, by the source's call; / = no result shown; ! = not active in a repeat. Compounds with a hit are over-represented: about 4% of the library has one in this group of screens.

SMILES	CF NFkB block	Peg3 promoter	TROY signal inh	TWEAK-Fn14 inh	KKLEB tox	HIF-2a inh	CF NFkB inh conf
O=C(Nc1ccccc1)c1cc2ccccc2c(=O)s1	62*	-270	-49	58*	-9	-184	68*
COc1ccc(-c2[nH]n(-c3ccc([N+](=O)[O-])cc3)c(=O)c2C=NCc2ccccc2)cc1	50*	24	1	-3	-28	20	23
O=C(Nc1ccc(O)cc1)c1cc2ccccc2c(=O)s1	41	-350	-26	32	9	-275	/
C=C(CC[C@@H](O)C(C)(C)O)[C@H]1CC[C@]2(C)[C@@H]1CCC1[C@@]3(C)CCC(=O)C(C)(C)C3CC[C@]12C (stereo partly drawn)	25	5	3	-1	-20	6	/
Cc1ccc(C)c(S(=O)(=O)N(C(=O)c2ccncc2)c2ccc(OC(=O)c3ccncc3)cc2)c1	69*	43	68*	84*	-9	20	85*
Clc1ccccc1C1=Nn2c(nnc2-c2ccncc2)SC1	78*	2	49	64*	-11	2	94*
O=[N+]([O-])c1cccc(-c2ccc(/C=N/Nc3nc(N4CCCCC4)nc(N4CCCCC4)n3)o2)c1	55*	69*	10	24	-17	30	39
Oc1ccc(Nc2ncnc3scc(-c4ccccc4)c23)cc1	61*	15	33	63*	-16	24	78*
O=C(NCC1CCCO1)C(=O)N/N=C/c1ccc(OCc2ccccc2Cl)cc1 (stereo not drawn)	-16	-192	-50	14	0	-5	/
CCN(CC)C(=O)CSc1nc(N)c(-c2ccccc2)c(=O)[nH]1	-3	4	8	-4	3	14	/
COc1ccc(Sc2ccc(NC(=O)c3ccccc3Cl)cc2C#N)cc1	8	23	1	15	-10	-2	/
C=C1C(=O)OC2C1C(OC(=O)C(C)=CC)CC(=C)C1C(O)C3OC3(C)C21O (stereo not drawn)	22	26	12	7	-16	22	/
O=C(c1cnn(C(=O)c2ccco2)c1)c1cc(Cl)cc(Cl)c1O	8	5	4	13	-9	3	/
C=C1C(=O)OC2C=C(CO)CCC=C(CO)CC(OC(=O)C(C)C)C12 (stereo not drawn)	87*	64*	-6	32	-15	9	45*
O=S(=O)(c1cccc2cnccc12)N1CCCNCC1	50*	-10	16	16	-7	32	58*
Cc1ccc(S(=O)(=O)Nc2nc(-c3ccccc3)cs2)cc1	8	17	8	5	-17	13	/
CC(=O)N1CCN(C(=O)c2ccc(Cl)c(S(=O)(=O)N3CCc4ccccc43)c2)CC1	12	3	-17	-18	-17	16	/
CN(C)S(=O)(=O)c1cccc(NC(=O)COc2cccc3ccccc23)c1	36	8	10	9	-26	-8	/
CN1CCN(c2nc(-c3ccccc3)nc(-c3ccccc3)c2C#N)CC1	11	17	-11	1	-14	6	/
O=C(Nc1ccc(Cl)c(Cl)c1)Nc1ccon1	54*	-42	-3	30	-12	-51	40*
CCNNC(=O)C(O)(Cc1ccccc1)Cc1ccccc1	-21	7	14	4	4	10	/
CCCCOC(=O)Nc1ccc(S(=O)(=O)Nc2nc(C)cc(C)n2)cc1	53*	9	6	8	2	21	39
COc1ccc(CCNc2cc(C)nc3c(-c4ccc(Cl)cc4)cnn23)cc1OC	15	11	13	14	-6	-26	/
NC(COCc1ccccc1)c1csc(Nc2cc(Oc3ccccc3)ncn2)n1 (stereo not drawn)	-2	7	13	-22	-3	7	/
CCCn1c(-c2cc(OC)c(OC)c(OC)c2)nc2c1c(=O)[nH]c(=O)n2Cc1ccccc1	10	6	-5	-15	1	25	/
SMILES	CF NFkB block	Peg3 promoter	TROY signal inh	TWEAK-Fn14 inh	KKLEB tox	HIF-2a inh	CF NFkB inh conf
CC(C)C[C@@H](CN1CCCC1CN1C(=S)NC[C@@H]1Cc1ccc(O)cc1)N1C[C@H](Cc2ccc(O)cc2)N(CCc2ccccc2)C1=S (stereo partly drawn)	59*	91*	25	65*	-11	-37	61*
CC1=C(C(=O)Nc2ccc(C(=O)N3CCN(c4cccc(Cl)c4)CC3)cc2)SCCO1	-14	-4	3	-9	7	-15	/
CCOc1ccccc1C(=O)N[C@H](C(=O)OCc1cc(=O)oc2cc(C)ccc12)C(C)C	18	10	-48	-8	-18	-7	/
O=C(CSc1nc2ccccc2[nH]1)Nc1nc(-c2cccc(Br)c2)cs1	8	0	0	-15	-13	22	/
COc1cc([C@@H]2Oc3cc(C4Oc5cc(O)cc(O)c5C(=O)[C@H]4O)ccc3O[C@H]2CO)ccc1O (stereo partly drawn)	51*	-12	14	11	13	3	9
C=CCN1c2ccccc2Sc2cnccc21	80*	35	44	56*	-11	5	91*
O=C(c1c[nH]c2ccccc12)C(O)C(c1ccccc1)N1CCOCC1 (stereo not drawn)	11	0	-9	-8	-9	3	/
COC(=O)C1=C(C)Nc2c(c(=O)n(C)c(=O)n2C)C1c1cccc(O)c1 (stereo not drawn)	0	4	-8	-11	1	9	/
Cc1cccc2c1NC(=O)/C2=C\C(=O)c1cccs1	74*	74*	6	42	-42	45*	47*
COC(=O)[C@H](NCc1ccc(OC)c(B(O)O)c1)C(C)C	0	-4	-12	-14	-5	7	/
COc1ccc(NC(=O)Cn2nnc(C(=O)NCc3ccccc3)c2N)cc1Cl	17	12	0	-15	-11	18	/
c1ccc(CN(Cc2ccccc2)c2ncnc3c2nnn3Cc2ccccc2)cc1	3	28	3	11	1	29	/
COCCN1Cc2cccc(C(=O)Nc3cccc(-c4nc5ccccc5[nH]4)c3)c2C1=O	57*	22	2	-2	-20	-138	68*
O=C(NCCc1c[nH]c2ccccc12)c1ccc([N+](=O)[O-])o1	70*	3	-4	39	-8	5	43*
CCN1CCN(C(=O)C2CCN(S(=O)(=O)N3CCC4(CC3)OCCO4)CC2)CC1	-26	1	6	22	18	8	/
Cn1c(Oc2ccc(Cl)cc2)c(C=O)c2ccccc21	51*	37	29	64*	-16	31	70*
CC(=O)N/N=C\c1ccccc1OC/C=C/c1ccccc1	-28	-262	-30	-36	7	-104	/
CN(C)CCCN(C(=O)/C=C/c1cccs1)c1nc2ccc(F)cc2s1	45	-10	-1	19	-30	6	/

Screens (PubChem BioAssay)
